Measurements taken from PubChem BioAssay (EPA / NIEHS).
Inconclusive results are not listed. Active and inactive are the calls of the source. How the source made its calls, unless noted: active means hit-call score of the fitted dose curve at least 0.9, where 1 is the maximum; inconclusive means response in the unintended direction; inactive means score below 0.9.

Legend:
[1] = target: T1, Thyroid hormone receptor alpha (Rattus norvegicus) + Thyroid hormone receptor beta (Rattus norvegicus) (UniProt P18113+P63059); experiment: TOX21_TR_LUC_GH3_Agonist_Followup: Tox21 GH3 Thyroid Hormone Receptor Agonism Luciferase Follow-Up Assay (AID 2283939)
T1 sequence (P63059 whole entry, looked up): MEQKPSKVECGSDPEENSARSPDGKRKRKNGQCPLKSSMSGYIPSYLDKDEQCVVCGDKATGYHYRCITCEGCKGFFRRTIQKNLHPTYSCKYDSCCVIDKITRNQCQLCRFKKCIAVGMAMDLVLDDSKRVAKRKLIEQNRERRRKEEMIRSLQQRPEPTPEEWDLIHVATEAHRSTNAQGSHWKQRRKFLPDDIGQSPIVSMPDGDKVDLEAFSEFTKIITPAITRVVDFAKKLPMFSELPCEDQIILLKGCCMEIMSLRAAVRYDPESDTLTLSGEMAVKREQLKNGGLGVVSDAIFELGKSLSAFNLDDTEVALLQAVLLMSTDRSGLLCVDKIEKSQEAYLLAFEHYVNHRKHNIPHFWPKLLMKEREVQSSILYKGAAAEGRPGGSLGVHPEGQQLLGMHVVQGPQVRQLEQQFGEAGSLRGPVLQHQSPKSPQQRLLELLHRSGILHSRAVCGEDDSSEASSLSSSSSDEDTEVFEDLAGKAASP
T1 sequence (P18113 whole entry, looked up): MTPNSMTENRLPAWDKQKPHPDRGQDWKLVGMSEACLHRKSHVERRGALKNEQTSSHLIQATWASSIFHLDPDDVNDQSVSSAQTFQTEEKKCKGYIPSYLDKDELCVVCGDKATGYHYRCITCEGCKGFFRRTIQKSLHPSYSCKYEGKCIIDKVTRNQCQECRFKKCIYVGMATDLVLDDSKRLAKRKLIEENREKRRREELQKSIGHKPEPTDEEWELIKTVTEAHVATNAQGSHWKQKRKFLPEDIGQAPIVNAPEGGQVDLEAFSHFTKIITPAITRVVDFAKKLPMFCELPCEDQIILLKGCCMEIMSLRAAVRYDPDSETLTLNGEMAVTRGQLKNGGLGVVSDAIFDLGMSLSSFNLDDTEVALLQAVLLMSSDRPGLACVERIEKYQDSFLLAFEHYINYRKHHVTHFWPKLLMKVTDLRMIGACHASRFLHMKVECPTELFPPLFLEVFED
How it was run: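 Agonist-mode confirmatory run: 15 concentrations (5 nM to 92 uM final) on GH3 rat pituitary cells, 24 h at 37C/5% CO2, T3 as positive control. Luminescence read with ONE-Glo after 30 min.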

THRA (gene 7067) [2] = target: THRA (gene 7067) (UniProt P10827); experiment: TOX21_TRA_COA_Agonist_Followup_ratio: Tox21 Thyroid Hormone Receptor alpha Agonism through Coactivator Recruitment Follow-Up Assay, Ratio (AID 2283948; active means hit-call score of the fitted dose curve at least 0.9, where 1 is the maximum; inactive means score below 0.9)
Chain of THRA (gene 7067) (P10827 whole entry, looked up, the tested form may be a part): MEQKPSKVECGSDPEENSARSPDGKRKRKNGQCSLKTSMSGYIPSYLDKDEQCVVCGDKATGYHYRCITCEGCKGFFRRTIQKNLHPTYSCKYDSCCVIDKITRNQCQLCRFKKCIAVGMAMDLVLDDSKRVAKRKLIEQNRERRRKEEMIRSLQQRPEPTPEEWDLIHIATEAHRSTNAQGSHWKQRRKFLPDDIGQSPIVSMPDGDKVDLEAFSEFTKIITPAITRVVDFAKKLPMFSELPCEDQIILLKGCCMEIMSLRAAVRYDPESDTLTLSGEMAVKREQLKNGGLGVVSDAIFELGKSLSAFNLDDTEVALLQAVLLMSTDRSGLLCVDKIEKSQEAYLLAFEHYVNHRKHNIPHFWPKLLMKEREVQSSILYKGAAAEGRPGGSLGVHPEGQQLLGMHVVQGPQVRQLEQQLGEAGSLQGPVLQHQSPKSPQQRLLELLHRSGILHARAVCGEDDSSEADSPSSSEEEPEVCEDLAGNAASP
How it was run: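 Cell-free TR-FRET: GST-tagged TRα LBD (2.5 nM) with 0.10% BSA and compound, then fluorescein-SRC-2 peptide (200 nM) and Tb-anti-GST antibody (2 nM). Readout 520:495 nm ratio (ex 340 nm), normalized to DMSO (0%) and T3 (100%).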

THRB (gene 7068) [3] = target: THRB (gene 7068) (UniProt P10828); experiment: TOX21_TRB_BLA_Agonist_Followup_ratio: Tox21 Thyroid Hormone Receptor beta Agonism Beta-lactamase (BLA) Follow-Up Assay, Ratio (AID 2283954)
Chain of THRB (gene 7068) (P10828 whole entry, looked up, the tested form may be a part): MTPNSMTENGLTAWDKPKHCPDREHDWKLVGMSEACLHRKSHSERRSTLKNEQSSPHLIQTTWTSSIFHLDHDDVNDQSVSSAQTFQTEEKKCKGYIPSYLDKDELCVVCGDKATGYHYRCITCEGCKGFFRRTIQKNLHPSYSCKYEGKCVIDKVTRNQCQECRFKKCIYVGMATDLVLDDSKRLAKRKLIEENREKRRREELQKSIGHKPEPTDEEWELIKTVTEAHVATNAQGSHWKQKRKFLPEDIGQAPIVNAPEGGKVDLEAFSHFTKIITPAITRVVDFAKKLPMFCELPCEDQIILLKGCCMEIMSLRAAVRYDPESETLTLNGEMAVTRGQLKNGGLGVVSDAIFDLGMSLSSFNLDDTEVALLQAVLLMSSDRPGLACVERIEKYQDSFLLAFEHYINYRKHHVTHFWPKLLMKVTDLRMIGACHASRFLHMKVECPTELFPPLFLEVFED
How it was run: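 Agonist mode: compounds (11-point, triplicate) incubated 18 h with HEK293T cells carrying GAL4-DBD/human TRβ-LBD and UAS-β-lactamase. Blue/green (460/530 nm) FRET ratio read after 2 h CCF4-AM loading; CellTiter-Glo viability run in the same plates.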

THRB (gene 7068) [4] = target: THRB (gene 7068) (UniProt P10828); experiment: TOX21_TRB_COA_Agonist_Followup_ratio: Tox21 Thyroid Hormone Receptor beta Agonism through Coactivator Recruitment Follow-Up Assay, Ratio (AID 2283963; active means hit-call score of the fitted dose curve at least 0.9, where 1 is the maximum; inactive means score below 0.9)
How it was run: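 GST-TRb LBD 5.0 nM + 0.10% BSA + cpd; add fluorescein-SRC-2 200 nM / Tb anti-GST Ab 2 nM; TR-FRET ex 340, em 520:495; norm DMSO 0%, T3 100%.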

[5] = target: Retinoic acid receptor RXR-alpha (Homo sapiens) (UniProt P19793); experiment: TOX21_TR_RXR_BLA_Agonist_Followup_ratio: Tox21 Thyroid Hormone Receptor beta Retinoid X Receptor alpha (RXRa) Agonism Beta-lactamase (BLA) Follow-Up Assay, Ratio (AID 2283968)
Chain of Retinoic acid receptor RXR-alpha (Homo sapiens) (P19793 whole entry, looked up): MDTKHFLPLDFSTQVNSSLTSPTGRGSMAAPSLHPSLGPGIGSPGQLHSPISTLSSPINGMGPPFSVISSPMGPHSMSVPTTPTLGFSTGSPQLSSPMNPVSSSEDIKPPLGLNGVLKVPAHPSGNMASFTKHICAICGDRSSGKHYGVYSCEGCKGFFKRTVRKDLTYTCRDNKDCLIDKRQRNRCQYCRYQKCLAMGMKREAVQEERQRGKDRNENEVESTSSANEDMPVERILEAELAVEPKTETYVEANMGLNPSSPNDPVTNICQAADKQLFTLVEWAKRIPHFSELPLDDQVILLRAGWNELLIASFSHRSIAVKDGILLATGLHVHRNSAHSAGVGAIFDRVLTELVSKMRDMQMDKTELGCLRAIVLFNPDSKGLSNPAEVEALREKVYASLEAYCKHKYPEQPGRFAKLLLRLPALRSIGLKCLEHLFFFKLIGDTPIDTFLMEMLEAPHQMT
How it was run: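 Cells were first allowed to attach for 5 h, after which compounds in DMSO were pinned at 11 concentrations and incubated 16 h at 37C. LiveBLAzer CCF4-AM substrate was then added for 2 h at room temperature before reading 460 and 530 nm fluorescence.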

[6] = TOX21_TR_RXR_BLA_Agonist_Followup_viability: Viability Assessment in the Tox21 Thyroid Hormone Receptor beta Retinoid X Receptor alpha (RXRa) Agonism Beta-lactamase (BLA) Follow-Up Assay (AID 2283970)
How it was run: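 Viability counter-screen run alongside the RXRa bla follow-up: HEK293T reporter cells were treated for 16h at 37C in stripped-serum medium, then ATP was quantified by luciferase-coupled CellTiter-Glo. Decreased signal relative to DMSO marked cytotoxicity.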

[7] = target: T1, Thyroid hormone receptor alpha (Rattus norvegicus) + Thyroid hormone receptor beta (Rattus norvegicus); experiment: TOX21_TR_LUC_GH3_Antagonist_Followup: Tox21 GH3 Thyroid Hormone Receptor Antagonism Luciferase Follow-Up Assay (AID 2283942)
How it was run: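 In a GH3 luciferase reporter line, test chemicals spanning 92 uM to 5nM final are co-incubated 24 h with 1.0 nM T3. Activity is expressed as relative luminescence units and analysed relative to DMSO.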

[8] = TOX21_TRB_BLA_Antagonist_Followup_viability: Viability Assessment in the Tox21 Thyroid Hormone Receptor beta Antagonism Beta-lactamase (BLA) Follow-Up Assay (AID 2283961)
How it was run: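 HEK293T cells with GAL4-human TRβ LBD and UAS-bla reporter, 3,000 cells/well in 2% charcoal-stripped FBS medium; 11-point concentrations in triplicate, 18 h at 37C. Viability from ATP by CellTiter-Glo luminescence, 30 min RT, same plates.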

THRB (gene 7068) [9] = target: THRB (gene 7068) (UniProt P10828); experiment: TOX21_TRB_COA_Antagonist_Followup_ratio: Tox21 Thyroid Hormone Receptor beta Antagonism through Coactivator Recruitment Follow-Up Assay, Ratio (AID 2283967)
How it was run: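 Coactivator (SRC-2) recruitment to purified GST-TRβ ligand-binding domain is monitored by terbium-to-fluorescein energy transfer, emission ratio 520:495 nm. DMSO wells define 0% and T3 wells 100% activity.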

PGR (gene 5241) [10] = target: PGR (gene 5241) (UniProt P06401); experiment: TOX21_PR_BLA_Followup_Antagonist_ratio: Tox21 HEK293 Progesterone Receptor (PR) Antagonism Beta-lactamase Follow-Up Assay, Ratio (AID 2283934);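 further: PR-UAS-bla HEK293T cells stimulated with 1 nM R5020 agonist for 16 hr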
Chain of PGR (gene 5241) (P06401 whole entry, looked up): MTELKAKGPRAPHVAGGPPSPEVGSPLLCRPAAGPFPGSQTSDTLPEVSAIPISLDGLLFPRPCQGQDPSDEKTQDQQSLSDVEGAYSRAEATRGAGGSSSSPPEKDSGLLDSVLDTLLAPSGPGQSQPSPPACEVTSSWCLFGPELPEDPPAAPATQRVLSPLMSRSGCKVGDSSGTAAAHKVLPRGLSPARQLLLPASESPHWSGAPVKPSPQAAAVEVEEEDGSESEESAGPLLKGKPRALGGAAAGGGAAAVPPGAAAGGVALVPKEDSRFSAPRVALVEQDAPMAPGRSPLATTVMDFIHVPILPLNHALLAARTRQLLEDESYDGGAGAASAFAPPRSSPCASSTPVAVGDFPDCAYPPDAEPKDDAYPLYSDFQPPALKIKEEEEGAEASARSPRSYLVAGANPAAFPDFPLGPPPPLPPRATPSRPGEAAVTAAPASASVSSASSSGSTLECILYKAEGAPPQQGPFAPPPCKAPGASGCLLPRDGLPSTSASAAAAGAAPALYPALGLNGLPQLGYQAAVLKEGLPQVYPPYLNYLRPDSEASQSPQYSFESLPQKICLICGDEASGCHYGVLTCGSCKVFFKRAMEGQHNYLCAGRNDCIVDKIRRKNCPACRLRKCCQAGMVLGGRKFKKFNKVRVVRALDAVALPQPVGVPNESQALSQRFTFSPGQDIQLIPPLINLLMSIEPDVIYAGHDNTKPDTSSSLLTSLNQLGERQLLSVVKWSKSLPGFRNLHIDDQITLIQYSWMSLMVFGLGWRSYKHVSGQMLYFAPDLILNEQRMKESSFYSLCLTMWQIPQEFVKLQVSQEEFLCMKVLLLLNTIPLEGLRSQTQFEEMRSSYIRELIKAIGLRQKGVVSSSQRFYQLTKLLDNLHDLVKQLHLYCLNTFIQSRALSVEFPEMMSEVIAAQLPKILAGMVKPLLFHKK
How it was run: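 Cells are plated, rested 6 hr, then dosed with test compound in DMSO and challenged with 1 nM promegestone. After 16 hr incubation, substrate loading for 2 h at room temperature precedes fluorescence reading; viability is measured in the same wells.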

[11] = TOX21_PR_BLA_Followup_Antagonist_viability: Viability Assessment in the Tox21 HEK293 Progesterone Receptor (PR) Antagonism Beta-lactamase Follow-Up Assay (AID 2283936);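 further: cells exposed to compound with R5020 agonist for 16 h; hits lower the luminescence signal meaning cytotoxicity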
How it was run: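 PR-UAS-bla HEK293T cells in medium with 2% charcoal-stripped FBS were treated with compounds plus R5020 for 16 hr at 37C. After the beta-lactamase read, CellTiter-Glo was added to the same wells and luminescence read after 30 min at room temperature.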

[12] = TOX21_PR_LUC_Followup_Antagonist_viability: Viability Assessment in the Tox21 HEK293 Progesterone Receptor (PR) Antagonism Luciferase Follow-Up Assay (AID 2283940)
How it was run: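 HEK293-PR-A-luc, 3,000 cells/well; 5 h at 37C/0% CO2; compound pin transfer; 16 h incubation; CellTiter-Glo ATP luminescence, signal loss = cytotoxicity.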

[13] = TOX21_PR_LUC_Followup_Agonist_viability: Viability Assessment in the Tox21 HEK293 Progesterone Receptor (PR) Agonism Luciferase Follow-Up Assay (AID 2283941);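 further: loss of signal means cytotoxicity so actives lower viability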
How it was run: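 Multiplexed viability endpoint of the PR agonist luciferase follow-up: HEK293-PR-A-luc cells treated 16 h at 37C, with viability scored as decrease in CellTiter-Glo ATP signal.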

THRA (gene 7067) [14] = target: THRA (gene 7067) (UniProt P10827); experiment: TOX21_TRA_COA_Antagonist_Followup_ratio: Tox21 Thyroid Hormone Receptor alpha Antagonism through Coactivator Recruitment Follow-Up Assay, Ratio (AID 2283953)
How it was run: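 GST-TRα LBD 2.5 nM, BSA 0.10%, + cpd; then FITC-SRC-2 peptide 200 nM + Tb-anti-GST Ab 2 nM. TR-FRET ratio 520/495 nm. Norm: DMSO = 0%, T3 = 100%.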

THRB (gene 7068) [15] = target: THRB (gene 7068) (UniProt P10828); experiment: TOX21_TRB_BLA_Antagonist_Followup_ratio: Tox21 Thyroid Hormone Receptor beta Antagonism Beta-lactamase (BLA) Follow-Up Assay, Ratio (AID 2283958)
How it was run: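 Cells were plated and allowed to attach for 5 h, then dosed with compounds in DMSO at 11 concentrations for 18 h at 37C. Beta-lactamase reporter activity was measured via CCF4-AM FRET as the 460:530 nm ratio.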

[16] = target: Retinoic acid receptor RXR-alpha (Homo sapiens) (UniProt P19793); experiment: TOX21_TR_RXR_BLA_Antagonist_Followup_ratio: Tox21 Thyroid Hormone Receptor beta Retinoid X Receptor alpha (RXRa) Antagonism Beta-lactamase (BLA) Follow-Up Assay, Ratio (AID 2283972)
How it was run: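 RXRa-UAS-bla HEK293T cells, 2,500/well in phenol red-free DMEM with 2% charcoal-stripped FBS, 5 h attachment, then compounds (11 concentrations, triplicate) for 16 h at 37C; FRET-B/GCCF4-AM substrate 2 h RT; 460:530 nm ratio, loss of signal vs DMSO.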

[17] = TOX21_PR_BLA_Followup_Agonist_viability: Viability Assessment in the Tox21 HEK293 Progesterone Receptor (PR) Agonism Beta-lactamase Follow-Up Assay (AID 2283935);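 further: signal loss means lower viability so actives are cytotoxic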
How it was run: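 Cells were plated in medium with 2% charcoal-stripped FBS and rested 6 hr. Compounds in DMSO were then added for 16 hr at 37C, followed by the FRET substrate step and CellTiter-Glo luminescence after 30 min.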

PGR (gene 5241) [18] = target: PGR (gene 5241) (UniProt P06401); experiment: TOX21_PR_LUC_Followup_Antagonist: Tox21 HEK293 Progesterone Receptor (PR) Antagonism Luciferase Follow-Up Assay (AID 2283938);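 further: curve fitted upward as signal gain over DMSO baseline despite antagonist label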
How it was run: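 HEK293-PR-A-luc cells, 3,000/well, preincubated 5 h at 37C before compound addition in DMSO; 16 h compound exposure at 37C. ONE-Glo luciferase luminescence read after 30 min at room temperature, fitted relative to DMSO baseline.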

[19] = CCTE_Harrill_HTTr_Viability_DMEM_6hr: (Pilot) CCTE's 6-hour Cell Viability Assessment for the High-Throughput Transcriptomics (HTTr) Platform, in MCF-7 cells cultured in DMEM + 10% fetal bovine serum, Harrill Lab (AID 2283973; active means hit-call score of the fitted dose curve at least 0.9, where 1 is the maximum; inactive means score below 0.9)
How it was run: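 Propidium iodide uptake imaged by high-content analysis after six hours of chemical treatment in an eight-concentration series. Cells: MCF-7 grown in DMEM with 10% fetal bovine serum; DMSO as baseline.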

[20] = CCTE_Harrill_HTTr_Viability_DMEM_12hr: (Pilot) CCTE's 12-hour Cell Viability Assessment for the High-Throughput Transcriptomics (HTTr) Platform, in MCF-7 cells cultured in DMEM + 10% fetal bovine serum, Harrill Lab (AID 2283974; active means hit-call score of the fitted dose curve at least 0.9, where 1 is the maximum; inactive means score below 0.9)
How it was run: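 Propidium iodide dye exclusion imaged by high-content microscopy after 12 h chemical exposure (eight concentrations) of MCF-7 cells grown in DMEM plus 10% FBS; values fitted in both directions relative to DMSO.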

## Cn1c(=O)c2[nH]cnc2n(C)c1=O
[1]
  outcome: inactive
THRA (gene 7067) [2]
  outcome: inactive
THRB (gene 7068) [3]
  outcome: inactive
THRB (gene 7068) [4]
  outcome: inactive
[5]
  outcome: inactive
[6]
  outcome: inactive

## Nc1ccn([C@@H]2O[C@H](CO)[C@@H](O)[C@@H]2O)c(=O)n1
[7]
  outcome: inactive
[8]
  outcome: inactive
THRB (gene 7068) [9]
  outcome: inactive

## O=c1[nH]cnc2c1ncn2[C@H]1CC[C@@H](CO)O1
THRA (gene 7067) [2]
  outcome: inactive
THRB (gene 7068) [3]
  AC50: 9.78 µM (active)
THRB (gene 7068) [4]
  outcome: inactive
[5]
  outcome: inactive
[6]
  outcome: inactive

## NC(=O)N(O)[C@@H]1COc2cc(OCc3ccccc3)ccc21
PGR (gene 5241) [10]
  outcome: inactive
[11]
  outcome: inactive
[12]
  outcome: inactive
[13]
  outcome: inactive

## Cc1nccn1-c1ccc(Sc2cccc(C3(C(N)=O)CCOCC3)c2)cc1
[7]
  AC50: 32.9 µM (active)
THRA (gene 7067) [14]
  outcome: inactive
THRB (gene 7068) [15]
  AC50: 21.5 µM (active)
[8]
  outcome: inactive
THRB (gene 7068) [9]
  outcome: inactive
[16]
  outcome: inactive

## CC(C)C(=O)Nc1ccc([N+](=O)[O-])c(C(F)(F)F)c1
PGR (gene 5241) [10]
  AC50: 46.1 µM (active)
[17]
  outcome: inactive
[11]
  outcome: inactive
PGR (gene 5241) [18]
  outcome: inactive
[12]
  outcome: inactive
[13]
  outcome: inactive
[19]
  outcome: inactive
[20]
  outcome: inactive

## COc1cc2c(c(OC)c1OC)-c1ccc(OC)c(=O)cc1[C@@H](NC(C)=O)CC2
[7]
  outcome: inactive
THRB (gene 7068) [15]
  AC50: 0.0894 µM (active)
[8]
  outcome: inactive
THRB (gene 7068) [9]
  outcome: inactive
[16]
  outcome: inactive
